Source: PubChem BioAssay (The Scripps Research Institute Molecular Screening Center)
Compounds with a hit are over-represented: about 3.5% of the library has one in this group of screens.
MITF primary = human MITF inhibition, primary screen | O75030 | AlphaScreen MITF homodimerization, bead proximity signal | inhibition, % at 2.6 µM | 650,000 tested, 0.91% active | AID 1259374; in the data active = inhibition above about 50%
FBW7 activator = human FBW7 E3 ligase activation, primary screen | Q969H0 | AlphaScreen FBW7–phospho-cyclin E peptide binding, activator screen | normalized activity (activation), % at 26.1 µM | 650,000 tested, 0.13% active; in the data active = normalized activity above about 1.9%;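 also: purified mutant Fbw7 with reduced substrate affinity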
Target sequence (Q969H0 whole entry, looked up): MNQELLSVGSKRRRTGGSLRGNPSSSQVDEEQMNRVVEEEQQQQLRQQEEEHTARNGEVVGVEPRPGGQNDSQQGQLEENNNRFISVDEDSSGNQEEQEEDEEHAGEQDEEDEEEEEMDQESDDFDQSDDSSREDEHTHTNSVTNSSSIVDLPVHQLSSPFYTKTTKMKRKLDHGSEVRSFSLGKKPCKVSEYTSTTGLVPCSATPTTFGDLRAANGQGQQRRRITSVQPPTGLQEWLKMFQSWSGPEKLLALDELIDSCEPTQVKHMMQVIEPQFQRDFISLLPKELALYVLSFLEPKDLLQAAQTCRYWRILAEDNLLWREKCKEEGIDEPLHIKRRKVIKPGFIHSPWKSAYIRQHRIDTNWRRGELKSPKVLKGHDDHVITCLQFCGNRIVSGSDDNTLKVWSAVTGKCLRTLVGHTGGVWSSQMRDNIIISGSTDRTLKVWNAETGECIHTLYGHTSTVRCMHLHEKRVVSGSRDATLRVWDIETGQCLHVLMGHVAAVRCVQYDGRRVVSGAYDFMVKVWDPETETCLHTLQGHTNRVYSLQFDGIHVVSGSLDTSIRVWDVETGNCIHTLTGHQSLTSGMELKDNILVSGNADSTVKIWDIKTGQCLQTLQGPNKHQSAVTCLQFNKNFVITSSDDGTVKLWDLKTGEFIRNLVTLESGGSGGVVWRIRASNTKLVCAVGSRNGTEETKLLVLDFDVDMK
GPR151 ag = activators of human GPR151; PathHunter beta-arrestin GPR151 cells, luminescence; activation, % at 11.2 µM; 650,000 tested, 1% active; AID 1508602; in the data active = activation above about 4.9%
TEAD-YAP inh = TEAD-YAP interaction inhibition. HEK-TIYL cells, TEAD-Gal4/YAP UAS-luciferase luminescence. inhibition, % at 9.12 µM. 640,000 tested, 1.4% active. AID 1259422; in the data active = inhibition above about 32%
Each line names hits and unclear results; the compound was inactive in the other large screens.

CSc1cccc(CN2CCCC(CNC(=O)c3cccs3)C2)c1 (stereo not given)	none
Cc1nc(N2CCCN(C)CC2)c2c(-c3cccs3)csc2n1	none
c1ccc(-c2nc(NCCN3CCOCC3)c3ncn(-c4ccsc4)c3n2)cc1	TEAD-YAP inh 33.3
Cc1ccn2cc(-c3ccc(O)c(O)c3)nc2c1	TEAD-YAP inh 64
N#Cc1ccsc1NC(=O)c1ccc2c(c1)CCCC2	TEAD-YAP inh 43
Cc1cccc(-c2nc(C)cc(Nc3ccc(OCCN4CCCCC4)cc3)n2)c1	none
CCn1c(SCC(=O)Nc2cccc(OC)c2)nnc1-c1cccs1	none
O=C(Cc1ccc(Cl)cc1)Nc1ncc([N+](=O)[O-])s1	none
O=C1NCC2=C1C(c1ccccc1)Nc1ccccc1N2 (stereo not given)	none
O=C(NCCc1ccccc1Cl)c1ccc(S(=O)(=O)c2cccc(Cl)c2)c([N+](=O)[O-])c1	none
O=C1NC(=S)S/C1=C\c1ccc(-c2cccc(C(=O)O)c2)o1	MITF primary 70
CC(C)COC(=O)c1ccc(/C=N/O)cc1	none
COc1ccc(C2C(C(=O)N3CCN(c4ccccc4OC)CC3)c3ccccc3C(=O)N2c2ccc(OC)cc2)cc1 (stereo not given)	TEAD-YAP inh 34
CCOC(=O)c1cnc2ccc(OC)cc2c1Nc1ccc(OC(F)(F)F)cc1	none
Nc1nonc1C(=O)N/N=C/c1ccccc1O	MITF primary 63
C[C@@H]1/C=C/CC(=O)OC[C@H]2O[C@@H](C=C[C@@H]2O)[C@H](C)/C=C/CC(=O)OC[C@H]2O[C@H]1C=C[C@@H]2O	none (no result: TEAD-YAP inh)
CCN1CCN(CC(O)COCc2ccc3c(c2)OCO3)CC1 (stereo not given)	none
Cc1onc(-c2ccccc2Cl)c1C(=O)Nc1cccc(Cl)c1	none
Cc1ccc(NC(=O)C2C3C=CC4(O3)C2C(=O)N(CCC(C)C)C4C(=O)NC2CCCCC2)cc1Cl (stereo not given)	none
O=C(CCNC(=O)Oc1ccccc1)NC1CCCCC1	FBW7 activator 1.9
CCOc1cccc(C(Nc2cccc(C)n2)c2ccc3ccc(C)nc3c2O)c1 (stereo not given)	none
Cc1cc2cc(C(c3nnnn3Cc3ccco3)N3CCOCC3)c(=O)[nH]c2cc1C (stereo not given)	none
Cc1oc(-c2ccccc2Cl)nc1CSCC(=O)N1CCCC1	TEAD-YAP inh 58
CCNc1ncc(C(=O)NCCN2CCOCC2)s1	none
O=C(N1CCCCCC1)N1c2ccccc2Sc2ccccc21	none
CC1(C)CC(c2ccccc2)(C(CO)CNCc2ccccc2)CCO1 (stereo not given)	none
CC(CC(=O)Nc1cc([N+](=O)[O-])ccc1F)c1ccccc1 (stereo not given)	TEAD-YAP inh 38
CCc1ccccc1NS(=O)(=O)c1ccc2c(c1)CCN2C(=O)C1CC1	none
O=C1NC(=O)N(Cc2ccco2)C(=O)/C1=C\c1ccc(-c2ccc([N+](=O)[O-])cc2)o1	MITF primary 74.6
O=C(c1cc(-c2ccc(O)cc2)on1)N1CCCCC1	TEAD-YAP inh 45.0
COc1ccc(C(=O)Nn2c(SCc3cccc([N+](=O)[O-])c3)nc3ccccc3c2=O)cc1	TEAD-YAP inh 72
Cc1ccc(S(=O)(=O)NCCOC23CC4CC(CC(C4)C2)C3)cc1C	none
CCCOc1ccc(-c2ccc(-c3nc(-c4ccccn4)no3)cc2)cc1	none
COC1COC(=O)[C@@H](C)NC(=O)C/C=C/[C@H](C)[C@@H](OC)COC(=O)C/C=C/[C@@H]1C (stereo not given in full)	none (no result: TEAD-YAP inh)
O=C(Nc1ccc(Cl)cc1)C1c2cccc[n+]2CC(=O)N1c1ccc(O)cc1 (stereo not given)	none
c1ccc(-n2cnc3c(NCc4nc5ccccc5[nH]4)nc(Nc4cccnc4)nc32)cc1	TEAD-YAP inh 73
c1cnc(N2CCN(Cc3c[nH]c4ccccc34)CC2)nc1	none
COc1ccc(NC(=O)NC2(C(=O)N3CCCC3)CCCCC2)cc1	none
Cc1nc(Oc2ccc(F)cc2)c(C#N)c(C)c1Cl	none
NNC(=O)c1ccccc1OCCOc1ccccc1	none
COc1ccc(-c2nc(-c3ccccn3)no2)cc1	TEAD-YAP inh 97
Cc1csc(NC(=O)c2sc3nc4c(C)cccc4cc3c2N)n1	none
O=C(N/N=C/c1ccccc1)C1COc2ccccc2O1 (stereo not given)	TEAD-YAP inh 37.3
Cc1cccc(/C=C2\SC(=S)N(CCCC(=O)O)C2=O)c1	TEAD-YAP inh 75
COc1cc(C)ccc1OCc1cc(C(=O)N2CCCCCC2)no1	none
COc1ccc(N=c2oc3ccccc3cc2-c2nc3ccccc3[nH]2)cc1	TEAD-YAP inh 38.2
COc1ccc(C2=NN(C(=O)c3ccco3)C(O)(C(F)(F)F)C2)cc1 (stereo not given)	TEAD-YAP inh 41
O=C(O)CCCN1C(=O)/C(=C\c2ccc(OC(F)F)cc2)SC1=S	TEAD-YAP inh 58.8
COc1ccc(/C=C2\SC(=O)NC2=Nc2ccc(C)cc2)c(OC)c1	TEAD-YAP inh 58
COc1cc(C2CC(c3c(O)ccc4ccccc34)=NN2)ccc1O (stereo not given)	TEAD-YAP inh 61
OCCNCCCCOc1cccc(Cl)c1Cl	none
O=C(CSc1nc2ncccc2[nH]1)NC1CCCC1	none
CC1=C(C(=O)OC(C)C)C(c2ccsc2)C2=C(CC(c3cccs3)CC2=O)N1 (stereo not given)	TEAD-YAP inh 67
COc1ccc(Cl)cc1-c1ccc(/C=C(\C#N)c2nn(CCO)c(N)c2C#N)o1	none
O=C(N/N=C/c1ccc(O)c(O)c1)N/N=C/c1ccc(O)c(O)c1	MITF primary 95
CCOC(=O)c1nn(-c2ccc3c(c2)OCCO3)cc1O	TEAD-YAP inh 43.2
COc1ccc(OC)c(CN2C(=O)NC(=O)/C(=C\c3ccco3)C2=O)c1	MITF primary 57
COc1cc(Br)c(Nc2nc(-c3sc(NC(=O)c4ccccc4)nc3C)cs2)c(Br)c1	TEAD-YAP inh 42
O=C(CCCN1C(=O)c2ccccc2C1=O)Nc1ccccc1-c1ccccc1	none
COc1cc(Br)cc(C=Nc2ccc(C)cn2)c1O	none
Cc1ccc(NC(=O)CSc2nc3ccccc3c(=O)n2NC(=O)c2ccc(F)cc2)cc1	TEAD-YAP inh 41
COc1cccc(CN2CCN(C(=O)c3c(OC)cccc3OC)CC2)c1	none
Cc1cc(F)c(F)cc1C(=O)N1CCN(c2cc(C)c([N+](=O)[O-])cc2F)CC1	none
CCOC(=O)CNS(=O)(=O)c1cc(-c2nnc(Nc3ccc(Cl)c(Cl)c3)c3ccccc23)ccc1C	FBW7 activator 2.2
COc1cc(OC)c(CN2CCN(C3CCCCC3)C(CCO)C2)c(OC)c1 (stereo not given)	none
CCCCNC(=O)/C(=C/c1ccc2c(c1)OCO2)NC(=O)c1cccc(Br)c1	none
NNC(=O)Nc1cccc2nsnc12	TEAD-YAP inh 66
Cn1nc(CC(=O)Nc2cccc(F)c2)c2ccccc2c1=O	TEAD-YAP inh 34
CCC[n+]1cccc2cc(OC)ccc21	none
C/C(=N\NC(N)=S)c1cc(Cl)sc1Cl	TEAD-YAP inh 33
CN1CCN(C2CCN(c3cccc(Cl)c3)CC2)CC1CCO (stereo not given)	none
Cc1cccc(N2C(=O)/C(=C/C=C/c3ccco3)C(=O)NC2=S)c1	MITF primary 58.1
